Drawing on publication PMC7862700, “An all-to-all approach to the identification of sequence-specific readers for epigenetic DNA modifications on cytosine”, this text covers binding signal for two sequences.

Experiment in all cases: DAPPL (digital affinity profiling via proximity ligation, sequencing); 10 mM Tris-HCl pH 7.5, 50 mM NaCl, 1 mM DTT, 4% glycerol, room temperature, 30 min; GST-TFs on glutathione beads, 16-mer random dsDNA library, 0.1% formaldehyde crosslink after washing; high values mean tight binding
Holding throughout (details): protein: recombinant; tags: N-terminal GST; dsDNA, one strand shown

The target in assay [1] is T1, FLI1 (Homo sapiens, UniProt Q01543 1-452).
T1 sequence: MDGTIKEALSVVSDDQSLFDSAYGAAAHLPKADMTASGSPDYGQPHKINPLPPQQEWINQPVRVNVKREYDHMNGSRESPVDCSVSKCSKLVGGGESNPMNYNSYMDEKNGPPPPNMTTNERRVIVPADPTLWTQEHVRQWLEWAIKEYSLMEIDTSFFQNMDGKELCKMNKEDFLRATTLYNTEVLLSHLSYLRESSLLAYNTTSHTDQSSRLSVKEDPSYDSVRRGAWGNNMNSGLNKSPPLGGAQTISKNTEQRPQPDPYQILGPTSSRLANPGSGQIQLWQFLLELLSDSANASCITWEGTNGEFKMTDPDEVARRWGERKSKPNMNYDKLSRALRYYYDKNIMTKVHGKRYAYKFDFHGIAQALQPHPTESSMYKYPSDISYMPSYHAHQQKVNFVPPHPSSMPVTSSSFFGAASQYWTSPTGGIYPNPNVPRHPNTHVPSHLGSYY
The gist of the method:
(§1)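 Beads coated with glutathione captured GST-fused human transcription factors that had been expressed in yeast, and the factors were then given DNA barcodes and pooled with a tag-only sample. The pools were incubated with 200 nmole of a random double-stranded 16-mer DNA library in Tris/NaCl/DTT/glycerol buffer for 30 min at room temperature, washed, crosslinked with 0.1% formaldehyde and proximity-ligated with BsaI/T4 ligase at 37 °C for 1 h. PCR amplification and Illumina NextSeq500 sequencing came last. Binding signal is each hexamer's read frequency for a factor divided by its frequency for the tag-only sample.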

Assay [2] concerns the target T2, ERG (Homo sapiens, UniProt P11308 1-479).
T2 sequence: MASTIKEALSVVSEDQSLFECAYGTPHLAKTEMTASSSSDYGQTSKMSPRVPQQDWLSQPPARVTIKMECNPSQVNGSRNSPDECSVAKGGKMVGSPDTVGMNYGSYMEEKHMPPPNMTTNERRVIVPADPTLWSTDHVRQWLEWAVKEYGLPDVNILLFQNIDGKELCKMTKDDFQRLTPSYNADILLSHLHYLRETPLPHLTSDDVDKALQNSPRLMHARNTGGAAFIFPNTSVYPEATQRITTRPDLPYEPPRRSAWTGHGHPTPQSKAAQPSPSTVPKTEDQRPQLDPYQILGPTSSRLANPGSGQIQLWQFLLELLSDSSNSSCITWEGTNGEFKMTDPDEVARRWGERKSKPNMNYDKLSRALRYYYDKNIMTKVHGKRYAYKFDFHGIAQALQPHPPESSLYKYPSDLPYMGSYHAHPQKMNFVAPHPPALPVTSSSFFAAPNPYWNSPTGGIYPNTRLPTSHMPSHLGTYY
The gist of the method:
as §1

Assay [3] deals with T3, EHF (Homo sapiens, UniProt Q9NZC4 1-300).
T3 sequence: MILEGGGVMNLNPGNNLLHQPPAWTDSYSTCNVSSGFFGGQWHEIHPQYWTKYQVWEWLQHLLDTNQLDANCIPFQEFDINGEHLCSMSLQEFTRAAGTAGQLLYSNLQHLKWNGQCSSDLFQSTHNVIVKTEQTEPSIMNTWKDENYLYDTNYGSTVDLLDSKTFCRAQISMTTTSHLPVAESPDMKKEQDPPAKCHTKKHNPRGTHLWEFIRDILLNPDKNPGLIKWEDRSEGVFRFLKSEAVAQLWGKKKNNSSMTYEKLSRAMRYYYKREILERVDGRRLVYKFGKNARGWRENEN
An outline of the steps: as §1

Assay [4] has as its target SPIB (Homo sapiens, UniProt Q01892 1-262). An outline of the steps:
as §1

In assay [5] the target is T4, FEV (Homo sapiens, UniProt Q99581 1-238).
T4 sequence: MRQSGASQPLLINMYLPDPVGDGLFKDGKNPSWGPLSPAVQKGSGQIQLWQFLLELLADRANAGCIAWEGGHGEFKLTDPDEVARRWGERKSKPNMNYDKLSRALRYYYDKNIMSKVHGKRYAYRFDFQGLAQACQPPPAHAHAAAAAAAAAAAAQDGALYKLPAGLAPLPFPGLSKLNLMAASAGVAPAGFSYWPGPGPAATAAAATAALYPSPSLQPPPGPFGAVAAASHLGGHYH
An outline of the steps:
as §1

For assay [6], the target named is ETV5 (Homo sapiens, UniProt P41161 1-510). The gist of the method: as §1
Chain of ETV5 (P41161 whole entry): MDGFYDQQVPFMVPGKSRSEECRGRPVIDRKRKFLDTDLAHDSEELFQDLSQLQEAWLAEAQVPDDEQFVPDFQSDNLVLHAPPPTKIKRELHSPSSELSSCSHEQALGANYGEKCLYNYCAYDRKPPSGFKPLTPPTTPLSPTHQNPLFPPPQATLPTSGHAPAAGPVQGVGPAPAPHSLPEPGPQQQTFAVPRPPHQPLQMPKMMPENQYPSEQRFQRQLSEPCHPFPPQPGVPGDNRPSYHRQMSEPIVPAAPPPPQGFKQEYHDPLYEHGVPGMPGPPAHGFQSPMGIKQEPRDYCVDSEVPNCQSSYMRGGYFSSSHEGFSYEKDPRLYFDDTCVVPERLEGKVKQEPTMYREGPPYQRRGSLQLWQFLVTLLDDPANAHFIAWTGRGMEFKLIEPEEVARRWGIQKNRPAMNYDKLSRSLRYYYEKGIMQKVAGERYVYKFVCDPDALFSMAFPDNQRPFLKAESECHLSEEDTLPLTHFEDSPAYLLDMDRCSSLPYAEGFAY
The target in assay [7] is T5, SPIC (Homo sapiens, UniProt Q8N5J4 1-248).
T5 sequence: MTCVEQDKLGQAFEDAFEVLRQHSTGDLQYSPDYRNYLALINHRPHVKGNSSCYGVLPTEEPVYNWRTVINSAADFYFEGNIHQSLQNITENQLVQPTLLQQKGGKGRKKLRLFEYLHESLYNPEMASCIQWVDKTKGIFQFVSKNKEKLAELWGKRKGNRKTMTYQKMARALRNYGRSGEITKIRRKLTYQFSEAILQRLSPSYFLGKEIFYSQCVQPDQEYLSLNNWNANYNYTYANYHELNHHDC
The gist of the method:
as §1

For assay [8], the target named is ETV1 (Homo sapiens, UniProt P50549 1-477). An outline of the steps:
as §1

Assay [9] concerns the target T6, ETV3L (Homo sapiens, UniProt Q6ZN32 1-361).
T6 sequence: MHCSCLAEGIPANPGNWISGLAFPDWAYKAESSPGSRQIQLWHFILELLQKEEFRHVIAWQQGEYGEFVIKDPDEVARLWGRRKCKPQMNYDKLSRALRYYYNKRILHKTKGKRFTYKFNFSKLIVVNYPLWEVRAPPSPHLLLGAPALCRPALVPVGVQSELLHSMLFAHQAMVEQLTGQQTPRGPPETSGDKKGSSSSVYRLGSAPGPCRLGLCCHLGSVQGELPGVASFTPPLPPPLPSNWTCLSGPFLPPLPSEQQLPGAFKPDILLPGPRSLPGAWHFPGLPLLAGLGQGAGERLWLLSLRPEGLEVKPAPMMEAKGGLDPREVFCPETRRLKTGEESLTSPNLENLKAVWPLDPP
The gist of the method:
as §1

For assay [10], the target named is T7, ETS2 (Homo sapiens, UniProt P15036 1-469).
T7 sequence: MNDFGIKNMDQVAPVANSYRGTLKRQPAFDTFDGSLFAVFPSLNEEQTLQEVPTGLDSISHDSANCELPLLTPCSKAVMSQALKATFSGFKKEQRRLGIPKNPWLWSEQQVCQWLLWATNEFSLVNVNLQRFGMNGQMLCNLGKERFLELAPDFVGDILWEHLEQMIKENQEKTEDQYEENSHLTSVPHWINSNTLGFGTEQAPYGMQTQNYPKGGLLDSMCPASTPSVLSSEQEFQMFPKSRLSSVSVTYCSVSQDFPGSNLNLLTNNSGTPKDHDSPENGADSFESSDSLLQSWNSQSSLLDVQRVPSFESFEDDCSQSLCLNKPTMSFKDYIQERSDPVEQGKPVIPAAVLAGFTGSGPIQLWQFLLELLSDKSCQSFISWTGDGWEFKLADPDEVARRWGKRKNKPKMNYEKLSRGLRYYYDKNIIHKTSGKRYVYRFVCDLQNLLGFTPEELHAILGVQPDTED
An outline of the steps:
as §1

Assay [11] concerns the target T8, ELF5 (Homo sapiens, UniProt Q9UKW6-2 1-255).
T8 sequence: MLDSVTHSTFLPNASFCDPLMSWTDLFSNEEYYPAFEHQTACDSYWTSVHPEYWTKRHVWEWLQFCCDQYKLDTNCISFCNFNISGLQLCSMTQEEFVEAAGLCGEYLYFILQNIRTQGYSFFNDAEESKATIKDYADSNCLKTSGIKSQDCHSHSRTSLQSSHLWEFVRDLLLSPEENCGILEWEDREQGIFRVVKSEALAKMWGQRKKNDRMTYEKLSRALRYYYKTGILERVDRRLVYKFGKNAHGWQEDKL
The gist of the method:
as §1

In assay [12] the target is T9, ETV3 (Homo sapiens, UniProt P41162-2 1-143).
T9 sequence: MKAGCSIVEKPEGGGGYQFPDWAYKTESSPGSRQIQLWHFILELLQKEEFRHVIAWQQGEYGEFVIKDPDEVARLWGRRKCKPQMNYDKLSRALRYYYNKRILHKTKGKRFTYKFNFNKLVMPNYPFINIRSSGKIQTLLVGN
An outline of the steps: as §1

For assay [13], the target named is ETV6 (Homo sapiens, UniProt P41212 1-452). The gist of the method: as §1
Chain of ETV6 (P41212 whole entry): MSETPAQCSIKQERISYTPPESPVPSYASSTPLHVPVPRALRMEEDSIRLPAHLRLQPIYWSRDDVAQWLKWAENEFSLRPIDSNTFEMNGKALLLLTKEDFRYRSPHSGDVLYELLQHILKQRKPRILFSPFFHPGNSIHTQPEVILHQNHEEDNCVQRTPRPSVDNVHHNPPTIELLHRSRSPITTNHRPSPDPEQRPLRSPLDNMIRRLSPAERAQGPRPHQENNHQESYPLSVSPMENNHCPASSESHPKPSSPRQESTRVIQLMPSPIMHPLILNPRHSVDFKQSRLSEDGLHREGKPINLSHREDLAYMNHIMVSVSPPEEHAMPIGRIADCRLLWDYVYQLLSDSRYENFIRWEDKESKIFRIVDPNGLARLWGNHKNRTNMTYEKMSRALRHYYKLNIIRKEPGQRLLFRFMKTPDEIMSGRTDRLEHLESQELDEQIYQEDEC
Assay [14] addresses T10, ELK1 (Homo sapiens, UniProt P19419 1-428).
T10 sequence: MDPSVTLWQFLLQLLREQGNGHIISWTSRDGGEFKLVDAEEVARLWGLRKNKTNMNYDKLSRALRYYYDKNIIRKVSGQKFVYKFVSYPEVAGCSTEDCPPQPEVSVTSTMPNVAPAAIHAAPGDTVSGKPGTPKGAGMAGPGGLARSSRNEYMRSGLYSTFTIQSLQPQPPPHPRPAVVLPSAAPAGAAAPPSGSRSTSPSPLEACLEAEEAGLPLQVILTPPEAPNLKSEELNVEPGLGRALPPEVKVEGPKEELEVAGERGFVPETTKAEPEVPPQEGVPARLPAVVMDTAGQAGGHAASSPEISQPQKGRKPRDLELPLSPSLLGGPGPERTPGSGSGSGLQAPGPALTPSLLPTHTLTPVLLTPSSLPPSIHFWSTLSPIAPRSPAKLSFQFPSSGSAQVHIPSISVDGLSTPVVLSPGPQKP
An outline of the steps: as §1

Assay [15] concerns the target ELF1 (Homo sapiens, UniProt P32519 1-619). An outline of the steps:
as §1

Assay [16] concerns the target SPI1 (Homo sapiens, UniProt P17947 1-270). The gist of the method: as §1
Assay [17] has as its target T11, ELK3 (Homo sapiens, UniProt P41970 1-407).
T11 sequence: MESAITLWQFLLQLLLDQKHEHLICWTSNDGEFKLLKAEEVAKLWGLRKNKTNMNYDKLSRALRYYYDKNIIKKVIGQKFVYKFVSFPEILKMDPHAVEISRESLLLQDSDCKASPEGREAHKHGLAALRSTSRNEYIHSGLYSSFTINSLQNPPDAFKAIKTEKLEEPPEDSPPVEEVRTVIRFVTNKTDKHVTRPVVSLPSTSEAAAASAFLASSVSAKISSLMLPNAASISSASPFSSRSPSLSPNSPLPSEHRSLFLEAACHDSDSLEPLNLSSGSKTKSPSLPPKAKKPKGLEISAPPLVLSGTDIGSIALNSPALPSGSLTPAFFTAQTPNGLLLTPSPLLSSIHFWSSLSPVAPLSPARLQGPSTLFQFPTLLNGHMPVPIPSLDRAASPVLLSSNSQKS
The gist of the method: as §1

In assay [18] the target is T12, ERF (Homo sapiens, UniProt P50548 1-548).
T12 sequence: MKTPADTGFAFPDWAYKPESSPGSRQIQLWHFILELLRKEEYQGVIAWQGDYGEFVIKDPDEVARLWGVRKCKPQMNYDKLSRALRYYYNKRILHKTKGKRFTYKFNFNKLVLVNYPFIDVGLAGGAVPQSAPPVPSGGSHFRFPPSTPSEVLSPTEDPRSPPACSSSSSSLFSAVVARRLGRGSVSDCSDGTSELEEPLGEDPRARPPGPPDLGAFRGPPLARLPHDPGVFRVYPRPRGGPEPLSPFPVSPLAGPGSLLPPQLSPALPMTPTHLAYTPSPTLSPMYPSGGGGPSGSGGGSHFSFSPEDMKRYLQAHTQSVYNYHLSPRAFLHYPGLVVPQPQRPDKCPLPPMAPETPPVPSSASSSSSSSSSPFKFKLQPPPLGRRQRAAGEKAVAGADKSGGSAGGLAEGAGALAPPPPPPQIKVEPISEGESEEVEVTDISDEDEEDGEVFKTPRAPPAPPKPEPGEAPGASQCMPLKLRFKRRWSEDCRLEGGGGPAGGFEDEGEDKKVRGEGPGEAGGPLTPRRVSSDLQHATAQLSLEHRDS
An outline of the steps:
as §1

Chain of SPIB (Q01892 whole entry): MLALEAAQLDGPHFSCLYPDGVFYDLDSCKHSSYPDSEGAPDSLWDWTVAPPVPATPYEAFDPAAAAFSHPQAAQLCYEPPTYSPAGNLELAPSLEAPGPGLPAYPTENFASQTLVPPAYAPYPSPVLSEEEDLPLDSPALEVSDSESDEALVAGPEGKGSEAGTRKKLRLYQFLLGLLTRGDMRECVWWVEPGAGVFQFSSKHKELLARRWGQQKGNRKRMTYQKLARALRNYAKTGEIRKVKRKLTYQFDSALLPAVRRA
Chain of ELF1 (P32519 whole entry): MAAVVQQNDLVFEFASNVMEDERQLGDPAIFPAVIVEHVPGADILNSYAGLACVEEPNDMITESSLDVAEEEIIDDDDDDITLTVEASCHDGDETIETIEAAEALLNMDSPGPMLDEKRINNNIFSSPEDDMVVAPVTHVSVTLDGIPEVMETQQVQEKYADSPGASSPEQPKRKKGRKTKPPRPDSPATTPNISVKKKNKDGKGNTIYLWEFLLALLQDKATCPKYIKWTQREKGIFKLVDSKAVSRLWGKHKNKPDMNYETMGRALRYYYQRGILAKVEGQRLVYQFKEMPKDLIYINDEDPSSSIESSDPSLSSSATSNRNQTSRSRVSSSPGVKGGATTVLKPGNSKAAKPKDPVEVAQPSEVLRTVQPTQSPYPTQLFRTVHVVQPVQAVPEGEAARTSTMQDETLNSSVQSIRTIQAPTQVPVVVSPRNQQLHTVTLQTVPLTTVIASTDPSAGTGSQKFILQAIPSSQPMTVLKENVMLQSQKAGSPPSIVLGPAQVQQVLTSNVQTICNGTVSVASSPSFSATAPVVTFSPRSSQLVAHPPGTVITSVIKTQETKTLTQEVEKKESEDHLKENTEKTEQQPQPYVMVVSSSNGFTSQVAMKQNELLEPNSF
Chain of ETV1 (P50549 whole entry): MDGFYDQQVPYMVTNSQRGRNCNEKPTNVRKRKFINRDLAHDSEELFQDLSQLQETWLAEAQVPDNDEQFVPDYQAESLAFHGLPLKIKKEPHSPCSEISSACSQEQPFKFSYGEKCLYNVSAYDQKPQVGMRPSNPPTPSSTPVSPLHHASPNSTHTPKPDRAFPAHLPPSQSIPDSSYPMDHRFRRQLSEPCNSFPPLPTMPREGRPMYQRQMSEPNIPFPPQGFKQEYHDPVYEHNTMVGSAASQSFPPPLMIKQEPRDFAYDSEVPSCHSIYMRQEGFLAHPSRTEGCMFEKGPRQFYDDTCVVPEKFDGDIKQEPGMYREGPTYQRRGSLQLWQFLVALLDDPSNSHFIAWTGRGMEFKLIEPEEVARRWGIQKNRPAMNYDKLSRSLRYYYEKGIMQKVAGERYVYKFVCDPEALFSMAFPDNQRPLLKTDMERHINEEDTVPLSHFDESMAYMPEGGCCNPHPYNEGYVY

CCCGGT: the binding signal in [1] is 1.01 fold enrichment (6-mer frequency, TF over GST control); in [2] it was 1.09 fold enrichment (6-mer frequency, TF over GST control); in [3], 1.14 fold enrichment (6-mer frequency, TF over GST control); in assay [4], 1.01 fold enrichment (6-mer frequency, TF over GST control); in assay [5], 1.04 fold enrichment (6-mer frequency, TF over GST control); in assay [6] it was 1.09 fold enrichment (6-mer frequency, TF over GST control). For the same sequence, the binding signal was 1.07 fold enrichment (6-mer frequency, TF over GST control) in assay [7]; 1.07 fold enrichment (6-mer frequency, TF over GST control) in assay [8]; 1.01 fold enrichment (6-mer frequency, TF over GST control) in [9]; 1.04 fold enrichment (6-mer frequency, TF over GST control) in assay [10]; 1.05 fold enrichment (6-mer frequency, TF over GST control) in assay [11]; 1.09 fold enrichment (6-mer frequency, TF over GST control) in assay [12]. The binding signal in [13] was 1 fold enrichment (6-mer frequency, TF over GST control).
With GTTGCG, the binding signal in assay [1] is 1 fold enrichment (6-mer frequency, TF over GST control); in assay [14], 1.04 fold enrichment (6-mer frequency, TF over GST control); in [2], 1.09 fold enrichment (6-mer frequency, TF over GST control); in assay [15] it was 1.02 fold enrichment (6-mer frequency, TF over GST control); in [16] it was 1.02 fold enrichment (6-mer frequency, TF over GST control); in assay [4], 1.15 fold enrichment (6-mer frequency, TF over GST control). The binding signal in assay [17] was 1.01 fold enrichment (6-mer frequency, TF over GST control); in [6] it was 1.07 fold enrichment (6-mer frequency, TF over GST control); in assay [7], 1.23 fold enrichment (6-mer frequency, TF over GST control); in [18], 1.14 fold enrichment (6-mer frequency, TF over GST control); in assay [9], 1.06 fold enrichment (6-mer frequency, TF over GST control); in assay [10] it was 1.07 fold enrichment (6-mer frequency, TF over GST control). The binding signal in assay [11] was 1.02 fold enrichment (6-mer frequency, TF over GST control); in assay [12], 1.07 fold enrichment (6-mer frequency, TF over GST control).
